# Shown are actives, neighbours in structure and some others; about 1.6% of the full set was active somewhere.
# KCNQ2 enhance = enhances the rat KCNQ2 potassium channel. AID 2239. 310,000 compounds, 0.54% hits. CHO-K1 KCNQ2, FluxOR thallium flux fluorescence; active compounds read high. B-score at 10 µM;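 active means fluorescence ratio B-score at least 3 SD of library B-scores, with initial fluorescence B-score within 3 of them, cut at about 5.3 in these data; same plate scores as AID 2156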;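 further: B-score of peak minus minimum over baseline fluorescence ratio after K+ and Tl+ stimulus; positive B-score means potentiation of KCNQ2 with more thallium influx and brighter signal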
# KCNQ2 inh = KCNQ2 (rat) channel inhibition; O88943; CHO-K1 KCNQ2, FluxOR thallium flux, 20 min; active compounds read low; B-score at 10 µM; 310,000 compounds, 1.1% hits;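 active means fluorescence ratio B-score at most minus 3 library SDs, with starting brightness B-score within 2 library SDs, cut at about -5.5 in these data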
# Kir21 confirm = confirmation of mouse Kir2.1 potassium channel inhibitors; shares compounds with KCNQ2 enhance; Kir2.1-expressing cells, FluxOR thallium flux fluorescence; active compounds read low; Tl flux remaining, % of negative control (active compounds read low), % at 10 µM; 2,300 compounds, 41% hits; AID 2032;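 active means Primary-screen hit whose thallium flux fell at least 3 control SD below untreated wells in both duplicates, with normal baseline fluorescence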;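 further: 0% = blank wells without stimulus and 100% = stimulated no-compound controls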
# HEK293 Tl flux = alters thallium flux in parental HEK293 cells, Kir2.1 counter-screen. shares compounds with KCNQ2 enhance. FluxOR thallium flux fluorescence; 0% = unstimulated blank wells. 2,300 compounds, 19% hits. FluxOR signal as % of negative control (100 = no effect), % at 10 µM;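 active means dye signal at least 3 control SD above or below untreated wells in both duplicates, raw fluorescence within 3, either direction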;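 further: percent is based on the flux ratio of peak minus minimum fluorescence over baseline F0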
# CHO-K1 ctr = parental CHO-K1 activity in KCNQ2 potentiator counter-screen; parental CHO-K1 cells, FluxOR thallium flux fluorescence; zero = vehicle mean+3SD, 100% = vehicle-minus-blank window; AID 2282; activity increase over 3SD of controls, % at 10 µM; shares compounds with KCNQ2 enhance; 1,200 compounds, 43% hits;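 active means signal rise of at least 3 SD above the untreated control mean, in both duplicate wells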;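 further: counter screen of KCNQ2 potentiator hits so any rise reflects channel-independent effects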
# KCNQ1 pot spec = selectivity of KCNQ2 potentiators: effect on human KCNQ1 | activation over 3SD threshold, % at 10 µM | CHO KCNQ1 stable, FluxOR thallium flux fluorescence; beyond 3SD, as % of vehicle-control signal | shares compounds with KCNQ2 enhance | 1,200 compounds, 28% hits;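 active means fluorescence ratio rise of at least 3 SD of vehicle wells above their mean, in both replicate wells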;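 further: 0% = vehicle mean plus 3 SD and 100% = vehicle minus unstimulated blank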
# Target sequence (P51787 whole entry, looked up): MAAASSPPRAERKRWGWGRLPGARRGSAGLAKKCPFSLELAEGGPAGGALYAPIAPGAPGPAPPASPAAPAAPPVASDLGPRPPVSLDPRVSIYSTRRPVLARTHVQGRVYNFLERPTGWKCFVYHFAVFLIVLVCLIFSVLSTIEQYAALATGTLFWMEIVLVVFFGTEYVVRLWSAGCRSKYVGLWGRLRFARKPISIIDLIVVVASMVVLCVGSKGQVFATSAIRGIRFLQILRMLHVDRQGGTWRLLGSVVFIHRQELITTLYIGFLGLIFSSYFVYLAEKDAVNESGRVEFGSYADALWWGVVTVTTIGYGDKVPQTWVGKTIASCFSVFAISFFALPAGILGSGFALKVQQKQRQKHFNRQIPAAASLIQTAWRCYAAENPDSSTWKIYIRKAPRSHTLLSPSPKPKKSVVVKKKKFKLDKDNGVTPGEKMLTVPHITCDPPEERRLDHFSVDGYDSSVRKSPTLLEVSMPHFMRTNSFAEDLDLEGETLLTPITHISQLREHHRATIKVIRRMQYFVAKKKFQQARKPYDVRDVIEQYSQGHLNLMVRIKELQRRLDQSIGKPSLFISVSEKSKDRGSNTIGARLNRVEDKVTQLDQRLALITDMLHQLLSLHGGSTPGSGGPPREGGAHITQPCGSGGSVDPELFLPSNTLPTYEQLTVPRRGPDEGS
# KCNQ2 pot conf = confirmation of rat KCNQ2 potassium channel potentiators; shares compounds with KCNQ2 enhance; CHO-KCNQ2 cells, FluxOR thallium flux fluorescence; potentiation, less the hit threshold, % at 10 µM; 1,200 compounds, 68% hits; AID 2287;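 active means fluorescence ratio rising 3 SD or more over the vehicle control mean in both replicates, plus primary screen hit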;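 further: peak minus minimum thallium fluorescence divided by baseline after K/Tl stimulus; 0% = vehicle mean plus 3 SD and 100% = vehicle minus unstimulated blank difference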
# Kir2-1 sel = selectivity of KCNQ2 potentiators: effect on mouse Kir2.1 | shares compounds with KCNQ2 enhance | HEK293 Kir2.1, FluxOR thallium flux fluorescence | activity over 3SD threshold, % at 10 µM | 1,200 compounds, 2% hits | AID 2345;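 active means fluorescence ratio rise of at least 3 SD above the vehicle-control mean, seen in both replicates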;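 further: 0% = vehicle mean plus 3 SD and 100% = vehicle minus no-stimulus blank window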
# KCNQ2 W236L pot = rat KCNQ2 W236L mutant potentiation by KCNQ2 potentiators; shares compounds with KCNQ2 enhance; CHO KCNQ2-W236L, automated patch clamp current; current increase over 3SD of negative controls (%), active compounds read high, % at 25 µM; 940 compounds, 10% hits; AID 2558;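 active means current increase at least 3 SD of the untreated controls above them in both duplicate recordings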
# Numbers without * were called inactive; i = inactive; / = not tested or not shown.
SMILES,KCNQ2 enhance,KCNQ2 inh,Kir21 confirm,HEK293 Tl flux,others
COc1ccc(NC(=O)CSc2nc3ccccc3c(=O)n2CCCN2CCCCC2)c(OC)c1,/,i,62%*,i,
COc1cc2c(cc1OC)CN(C(=O)C1CCN(S(=O)(=O)c3ccccc3F)CC1)CC2,1.9,i,/,/,
O=C(CCS(=O)(=O)c1ccc(Br)s1)NC1CCCCCC1,1.2,i,i,70%*,
CNc1nc2ccccc2n1CC(=O)c1ccccc1,0.86,i,/,/,
Cc1ccc(-n2c(=S)[nH]c3sc4c(c3c2=O)CCc2ccccc2-4)cc1,/,i,/,/,
COc1ccc(OCC(=O)Nn2c(-c3ccc(C)cc3)nc3ccccc3c2=O)cc1,/,i,/,/,
O=C(c1ccc(F)cc1)N1CCC(C(=O)N2CCN(S(=O)(=O)c3cccc(Cl)c3)CC2)CC1,0.95,i,/,/,
CCOC(=O)C1=NN(c2ccccc2)C2=NC(C)=C(C(=O)OC)C(c3cccs3)N12 (stereo unspecified),/,i,/,/,
Cc1nc(N2CCN(Cc3ccccc3)CC2)nc2c1C(=O)CC(C)C2 (stereo unspecified),/,i,65%*,i,
COc1ccc(NC(=S)NC(=O)c2ccc(Br)o2)cc1,8.5*,i,i,200%*,CHO-K1 ctr=-6;KCNQ1 pot spec=-4;KCNQ2 pot conf=39*;Kir2-1 sel=-23;KCNQ2 W236L pot=i
Cc1ccc(Cl)cc1N1CCN(C(=O)CCCn2c(=O)c3cccn3c3cccnc32)CC1,/,i,/,/,
Nc1cc(-c2ccc(Br)cc2)nn1S(=O)(=O)c1cccc2nsnc12,6.9*,i,i,i,CHO-K1 ctr=20*;KCNQ1 pot spec=-11;KCNQ2 pot conf=-4;Kir2-1 sel=-42
NC(=O)SCC(=O)Nc1cccc(Cl)c1,7.7*,i,i,i,CHO-K1 ctr=16*;KCNQ1 pot spec=-6;KCNQ2 pot conf=12*;Kir2-1 sel=-44;KCNQ2 W236L pot=i
CC(=O)Nc1ccc(/C=N/N2C(=O)NC(C)(c3ccc(OC(F)F)cc3)C2=O)cc1 (stereo unspecified),18*,i,i,i,CHO-K1 ctr=-27;KCNQ1 pot spec=11*;KCNQ2 pot conf=24*;Kir2-1 sel=-25;KCNQ2 W236L pot=i
COC(=O)c1ccc(NC(=O)C2CC3CCC2C3)cc1 (stereo unspecified),1.2,i,/,/,
Oc1c(Cl)cc(Cl)cc1C=Nc1ccc2c(c1)OCCO2,8.5*,i,i,i,CHO-K1 ctr=92*;KCNQ1 pot spec=-1;KCNQ2 pot conf=-1;Kir2-1 sel=-22;KCNQ2 W236L pot=i
OC(COC(c1ccc(Cl)cc1)c1ccc(Cl)cc1)CN1CCc2ccccc2C1 (stereo unspecified),/,i,/,/,
CN1CCc2c(sc(/N=C/c3cc(C(C)(C)C)ccc3O)c2C#N)C1,11*,i,i,i,CHO-K1 ctr=-8;KCNQ1 pot spec=-17;KCNQ2 pot conf=-15;Kir2-1 sel=-34
Cc1ccc(NC(=O)c2ccc(S(=O)(=O)N3CCCC3)cc2)nc1,0.04,i,/,/,
CN(CCOc1ccc(Br)cc1)CC(O)COc1ccc(C#N)cc1 (stereo unspecified),/,i,/,/,
O=S(=O)(Nc1cccc(-c2ccc3nncn3n2)c1)c1cc(F)ccc1F,1.1,i,/,/,
CCOCC(=O)Nc1cc(C)on1,/,i,/,/,
S=c1nc(C2CCCCC2)[nH]c2ccccc12,/,i,/,/,
OC(COc1ccc(Cl)cc1Cl)CN1CCc2ccccc2C1 (stereo unspecified),/,i,40%*,i,
COc1ccccc1C(=O)NNC(=O)C(=O)NC1CCCCC1,8.5*,i,i,321%*,CHO-K1 ctr=-6;KCNQ1 pot spec=33*;KCNQ2 pot conf=42*;Kir2-1 sel=-18;KCNQ2 W236L pot=i
SMILES,KCNQ2 enhance,KCNQ2 inh,Kir21 confirm,HEK293 Tl flux,others
Cn1c2ccccc2c(=O)c2cc(C#CC3(O)CCCCC3)ccc21,1.1,i,/,/,
Cc1cc(CCCCCCCCc2cc(C)cc(=O)o2)oc(=O)c1,/,i,/,/,
CCOC(=O)c1c(NC(=O)/C=C\C(=O)O)sc(C)c1-c1ccccc1,0.68,i,/,/,
CCOC(=O)CSc1nnc(Cn2nnc(-c3ccccc3)n2)n1C,/,i,/,/,
CC1CCCN(C(=O)CSc2cnc3ccccc3n2)C1 (stereo unspecified),0.58,i,/,/,
COc1ccccc1/C=C(/CC(=O)NCc1ccccc1)c1nc2ccccc2s1,/,i,/,/,
CCC1ON(c2ccccc2)C2c3nc4ccccc4n3CC12 (stereo unspecified),0.03,i,/,/,
Cc1cc(NS(=O)(=O)c2ccccc2)c(C)c(Cl)c1O,/,i,69%*,i,
Cc1ccc(S(=O)(=O)N(C)CC(=O)Nc2nc3ccccc3s2)cc1,/,i,/,/,
CCOc1nc(C)cc(C)c1S(=O)(=O)c1cccc(Cl)c1,/,i,61%*,i,
CC(C)(C)NC(=O)CN(C(=O)CN1C(=O)C(=O)c2ccccc21)C(C)(C)C,/,i,/,/,
COc1ccc(OC)c(-c2cc(C(=O)N3CCCc4ccccc43)no2)c1,/,i,/,/,
CC(=O)Nc1ccc(NC(=O)C(C)Oc2ccc(Cl)cc2Cl)cc1 (stereo unspecified),0.1,i,/,/,
CC(NCCS(=O)(=O)c1ccc(Cl)cc1)c1cccc(Cl)c1 (stereo unspecified),0.87,i,34%*,i,
Cn1c(=O)c(=O)n(C)c2cc(S(=O)(=O)N3CCCC3C(=O)NCc3cccs3)ccc21 (stereo unspecified),/,i,/,/,
O=C(COc1ccccc1CNCc1ccccc1)Nc1ccccc1,/,i,35%*,i,
CCOc1ccccc1/C=C(\C#N)C(=O)NC1CC1,/,i,/,/,
O=C(CC1(c2ccc(Cl)cc2)C2CC3CC(C2)CC1C3)NCCO (stereo unspecified),5.4*,i,i,i,CHO-K1 ctr=48*;KCNQ1 pot spec=72*;KCNQ2 pot conf=14*;Kir2-1 sel=-46;KCNQ2 W236L pot=i
S=C(Nc1ccccc1Cl)N1CCCCCC1,0.14,i,/,/,
COCCNc1c2c(nc3c(-c4ccccc4)c(C)nn13)CCCC2,/,i,/,/,
O=C(NC(=S)N1CCc2ccccc21)c1ccc(Br)o1,9.8*,i,i,399%*,CHO-K1 ctr=-9;KCNQ1 pot spec=48*;KCNQ2 pot conf=75*;Kir2-1 sel=-15;KCNQ2 W236L pot=i
CN(C[C@H](Cc1ccccc1)N(C[C@@H](CC1CCCCC1)N(CCc1ccccc1)N=O)N=O)N=O,/,i,/,/,
Cc1ccc(N2CCN(S(=O)(=O)c3ccc4c(c3)oc(=O)n4C)CC2C)cc1 (stereo unspecified),2.1,i,/,/,
Cc1cccc(-c2noc(CN(C(=O)C(c3ccccc3)c3ccccc3)C(C)C)n2)c1,/,i,/,/,
CCCCCCc1cc2cc(S(=O)(=O)c3ccc(Cl)cc3)c(=O)oc2cc1O,1.2,i,/,/,
Cc1ccc(S(=O)(=O)NCCSc2nnnn2-c2ccccc2)cc1,0.37,i,68%*,i,
CCOc1ccc(C(=O)NCCC(=O)NCCCC(=O)O)cc1,/,i,/,/,

# Screens: PubChem, Johns Hopkins Ion Channel Center
